Measured values published in PubChem BioAssay (NCI).
Compounds without any hit were thinned out: in the full panel of roughly 79,000, 15% have a hit. Unmarked numbers belong to inactive results. No stated cut-off is given here; in the data, active means growth inhibition above about 70%; inactive means the rest.

Test: NCI Yeast Anticancer Drug Screen. Data for the rad50 strain (AID 155);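 further: 0% = growth of vehicle-only cultures of the same strain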
Conditions: S. cerevisiae rad50 strain growth inhibition; at 50.0 µM; hits give high values
In short: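 A DNA repair-deficient yeast mutant serves as the test organism; compound-induced growth inhibition is calculated against vehicle-treated cells.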

Compound | growth inhibition [%]
Nc1ccc2ccccc2c1S(=O)(=O)O | 16.1
CCSCC1OC(n2cnc3c(=S)nc(N)[nH]c32)C(O)C1O (stereo not drawn) | 15.2
Cc1cc(Cc2cc(C)c(O)c(CN(C)C)c2)cc(CN(C)C)c1O | -1.8
Cc1cccc(N=Cc2ccc(N(CCC#N)S(=O)(=O)c3ccccc3)cc2C)c1 | -34.5
CCOC(=O)C(CNCc1ccccc1)(c1ccccc1)c1ccccc1 | -6.5
N#CC(NC(=O)NCCCl)c1ccccc1 (stereo not drawn) | -8.8
C#CCCOC(=O)c1ccccc1OC(C)=O | -0.8
CCOCCC(=O)OCCC(C)OC (stereo not drawn) | 4.95
CC(C)C1CCC(C)(C(N)=O)C1 (stereo not drawn) | 8.2
CC(=O)C1CCC2C3CCC4CC5(CCC4(C)C3C(=O)CC12C)NC(C(=O)O)CS5 (stereo not drawn) | 2.25
COC(=O)NS(=O)(=O)C1=Cc2cccc3cccc1c23 | 8.55
CC(C)C1=C(Cc2ccccc2)C(=O)O/C1=C\c1ccc(O)c(Cl)c1 | 2.8
COc1cccc(-n2cnc3c(SC)ncnc32)c1 | 8.8
Cc1ccc(S(=O)(=O)OI(O)CC(F)(F)F)cc1 | -39.1
O=C1CCCS(=O)(=O)CCC1 | 7.4
CC(=O)Nc1ccc(/C=C/c2csnn2)cc1 | -7.8
COc1cccc2c1C(CO)N1C(C#N)C3CC(C(=O)O)C(C1C2)N3C (stereo not drawn) | 0.25
O=C(O)c1ccc(CSc2ccccc2C(=O)O)cc1 | 16.4
